Reference: PubChem BioAssay (NCATS)
Results filed as inconclusive are left out. Activity calls are given as the source filed them. Unless noted, the call rests on the fitted dose curve.

Assays:
[1] = biological target: Bile acid receptor (Homo sapiens) (UniProt Q96RI1); test: qHTS assay for small molecule antagonists of farnesoid X receptor signaling (AID 588526); further: potency means the concentration at half of the fitted maximal effect
Procedure, shortened: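 Beta-lactamase reporter antagonist mode: HEK293T FXR-UAS-bla cells, titrated compound, CDCA stimulation, 16 h 37 C, CCF4 dye 2 h RT. Data normalized to CDCA 50 uM and DMSO; Hill-fit IC50.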

[2] = biological target: Bile acid receptor (Homo sapiens) (UniProt Q96RI1); test: qHTS assay for small molecule agonists of farnesoid X receptor signaling (AID 588527); conditions: HEK293T FXR-UAS-bla, beta-lactamase ratio, 16 h; activation: stronger effect = higher value;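 further: series mostly up to about 77 µM; 0% = vehicle basal and 100% = reference agonist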
Procedure, shortened: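 FXR-UAS-bla HEK293T cells (10% dialyzed FBS) preincubated 5-7 h at 37 C, then compounds at up to 92 uM for 16 h at 37 C. CCF4 beta-lactamase read-out after 2 h RT. Normalized to chenodeoxycholic acid (100 uM) and DMSO; Hill fit gave EC50 and efficacy.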

[3] = biological target: Peroxisome proliferator-activated receptor delta (Homo sapiens) (UniProt Q03181); test: qHTS assay for small molecule agonists of peroxisome proliferator-activated receptor delta signaling (AID 588534);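 further: 0% = DMSO basal wells and 100% = positive control agonist at 10 µM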
Procedure, shortened: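 Agonist-mode qHTS; reporter cells, 5 hrs 37 C pre-incubation; compound titration, 18 hrs 37 C; CCF4 dye, 2 hrs RT; fluorescence read. EC50/efficacy via Hill fit.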

[4] = qHTS assay for small molecule antagonists of peroxisome proliferator-activated receptor delta signaling (AID 588535; active means well fitted inhibition curve with a large enough effect in the signal ratio, with a control signal flat, not every such curve was filed as active; the % refers to the signal ratio;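 on max response: cells co-treated with a PPAR-delta agonist as stimulator during compound exposure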); conditions: HEK293T PPARd-UAS-bla, beta-lactamase FRET ratio, 18 h; 460 nm channel
Procedure, shortened: (§1)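 Titrations were run on PPAR-delta-UAS-bla HEK293T cells in charcoal/dextran-stripped serum, incubated 18 h at 37 C. CCF4 fluorescence (460/530 nm) after 2 h RT; Hill equation yields IC50 and maximal response.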

[5] = biological target: Peroxisome proliferator-activated receptor delta (Homo sapiens) (UniProt Q03181); test: as above
Procedure, shortened: as §1

[6] = biological target: Vitamin D3 receptor (Homo sapiens) (UniProt P11473); test: qHTS assay for small molecule agonists of vitamin D receptor signaling (AID 588543);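 further: 0% = DMSO basal and 100% = reference agonist control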
Procedure, shortened: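 qHTS in agonist mode: compound titrations stimulate a VDR-driven β-lactamase reporter in HEK293T cells over 16 h at 37 °C. Response normalized to 50 nM 1α,25-dihydroxyvitamin D3 = 100%, DMSO = 0%; Hill fitting gives EC50 and maximal response.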

[7] = qHTS assay for small molecule agonists of retinoid X receptor alpha signaling (AID 588544); conditions: HEK293T RXRa-UAS-bla, beta-lactamase reporter, 18 h; 530 nm emission;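 on activation: 0% = DMSO basal wells and 100% = reference agonist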
[8] = biological target: Retinoic acid receptor RXR-alpha (Homo sapiens) (UniProt P19793); test: as above
[9] = biological target: Thyroid hormone receptor beta (Homo sapiens) (UniProt P10828); test: qHTS assay for small molecule agonists of thyroid hormone receptor beta signaling (AID 588545)
Procedure, shortened: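 Agonist activity was read as beta-lactamase CCF4 fluorescence (405 ex, 460/530 em), scaled between DMSO (0%) and 10 nM T3 (100%), then Hill-fitted for EC50 and efficacy. HEK 293 TR-UAS-bla cells in 2% charcoal/dextran FBS medium were exposed 18 h at 37 C.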

[10] = qHTS assay for small molecule antagonists of retinoid X receptor alpha signaling (AID 588546; active means well fitted inhibition curve with a large enough effect in the signal ratio, with a control signal flat, not every such curve was filed as active; the % refers to the signal ratio; further: potency means the concentration at half of the fitted maximal effect;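 on max response: cells stimulated with 9-cis-retinoic acid as agonist; on the % scale 0 is the no-effect control and ±100 the full control effect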); conditions: HEK293T RXRa-UAS-bla, beta-lactamase ratio, antagonist mode; measured here: W530 green channel, cytotoxicity proxy
Procedure, shortened: (§2)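 Beta-lactamase reporter inhibition, read as CCF4 fluorescence ratio (ex 405, em 460/530 nm) after 2 h at RT. HEK293T UAS-bla cells, 2500/well, were stimulated with 9-cis-RA at 500 or 100 nM final alongside test compound for 18 h at 37 C.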

[11] = biological target: Retinoic acid receptor RXR-alpha (Homo sapiens) (UniProt P19793); test: as above; conditions: HEK293T RXRa-UAS-bla, beta-lactamase ratio, antagonist mode
Procedure, shortened: as §2

[12] = biological target: Thyroid hormone receptor beta (Homo sapiens) (UniProt P10828); test: qHTS assay for small molecule antagonists of thyroid hormone receptor beta signaling (AID 588547; active means well fitted inhibition curve with a large enough effect in the signal ratio, with a control signal flat, not every such curve was filed as active; the % refers to the signal ratio;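 further: cells stimulated with 0.4 nM T3 agonist during compound exposure; series mostly up to about 77 µM; on the % scale 0 is the no-effect control and ±100 the full control effect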); conditions: TR-UAS-bla HEK293, beta-lactamase ratio, antagonist mode, 18 h
Procedure, shortened: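 Inhibition of T3-driven (0.4nM final) beta-lactamase reporter activity was measured over 0.59 nM to 92 uM compound after 18 h at 37 C. The cells were GripTite HEK293 TR-UAS-bla in charcoal/dextran-stripped serum, with CCF4 ratio read-out and IC50 from Hill fits.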

[13] = qHTS assay for small molecule activators of the nuclear factor-kappa B (NF-kB) signaling pathway (AID 651749; active means well fitted activation curve with a large enough effect in the signal ratio; the % refers to the signal ratio; further: series mostly up to about 77 µM; % of control where 0% means no effect); conditions: NF-kB-bla ME-180 cells, beta-lactamase FRET ratio, 16 h; activation: stronger effect = higher value
Procedure, shortened: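 Activation measured after 16 hr compound treatment at 37C, 5% CO2, of 2,000 ME-180 cells/well stably expressing an NF-kB response element–driven beta-lactamase reporter, via FRET-disruption fluorescence.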

[14] = qHTS assay for environmental chemicals that activate the Aryl hydrocarbon Receptor (AhR) signaling pathway (AID 651777; active means well fitted curve in the direction sought with a large enough effect; an effect the other way counts as inactive or inconclusive; further: nearly all actives have a fitted effect of over 15% in size; further: potency means the concentration at half of the fitted maximal effect; on activation: % of control where 0% means no effect); conditions: 1A2-DRE human hepatoma cells, luciferase, 24 h; activation: stronger effect = higher value
Procedure, shortened: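 1A2-DRE human hepatoma reporter line; 1,200 cells/well; cmpd or DMSO 24 h, 37 C/5% CO2; One-Glo 30 min RT; luciferase lum.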

[15] = biological target: Peroxisome proliferator-activated receptor alpha (Homo sapiens) (UniProt Q07869); test: qHTS assay for small molecule agonists of the peroxisome proliferator-activated receptor alpha (PPARalpha) signaling pathway (AID 651778; active means well fitted curve in the direction sought with a large enough effect; an effect the other way counts as inactive or inconclusive; further: % of control where 0% means no effect); conditions: PathHunter PPARalpha complementation, chemiluminescence, 6 h; max response: stronger effect = higher value
Procedure, shortened: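 Chemiluminescence from complemented enzyme reported PPARalpha activation in cells after 6 hr of compound treatment at 37 C. The detection reagent was incubated for 60 min at room temperature, and compounds were scored as agonists.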

[16] = qHTS assay for small molecule agonists of the antioxidant response element (ARE) signaling pathway measured by Nrf2-dependant transcriptional activity (AID 720636; active means well fitted curve in the direction sought with a large enough effect in the repeat runs; an effect the other way counts as inactive or inconclusive;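 further: HepG2 cells with an ARE-driven luciferase reporter; % of control where 0% means no effect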)
Procedure, shortened: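 Cells: ARE-luc HepG2 with Nrf2-responsive luciferase. Medium contained 1% dialyzed FBS. Compound exposure lasted 16 hr at 37 C and 5% CO2, followed by ONE-Glo luciferase detection.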

[17] = qHTS assay for small molecule agonists of the antioxidant response element (ARE) signaling pathway measured by Nrf2-dependant transcriptional activity - cell viability counter screen (AID 720653; active means well fitted curve in the direction sought with a large enough effect in the repeat runs; an effect the other way counts as inactive or inconclusive; further: potency means the concentration at half of the fitted maximal effect; on max response: on the % scale 0 is the no-effect control and ±100 the full control effect); conditions: ARE-bla HepG2 viability, CellTiter-Glo ATP luminescence, 16 h; max response: stronger effect = lower value
Procedure, shortened: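 Cytotoxicity counter screen: intracellular ATP quantified by CellTiter-Glo luminescence in the same ARE-bla HepG2 plates, after 16 h compound exposure and a 2 h beta-lactamase substrate step.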

[18] = biological target: Glucocorticoid receptor (Homo sapiens) (UniProt P04150); test: qHTS assay for small molecule agonists of glucocorticoid receptor signaling (AID 588532; active means well fitted curve in the direction sought with a large enough effect in the signal ratio, with a control signal flat; the % refers to the signal ratio;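 further: 100% = dexamethasone at 0.1 µM and 0% = DMSO only wells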); conditions: HeLa MMTV-bla, beta-lactamase ratio, agonist, 18 h; activation: stronger effect = higher value, percent of dexamethasone control, DMSO zero
Procedure, shortened: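 Quantitative HTS using CellSensor MMTV-bla HeLa cells in charcoal/dextran-treated serum; compounds tested up to 92 uM. After 18 h at 37 C, CCF4 dye reported reporter induction.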

[19] = qHTS assay for cell viability of HEK293 cells (AID 743288; active means well fitted curve in the direction sought with a large enough effect; an effect the other way counts as inactive or inconclusive; further: nearly all actives have a fitted effect of over 50% in size; further: potency means the concentration at half of the fitted maximal effect; on max response: on the % scale 0 is the no-effect control and ±100 the full control effect); conditions: ATP luminescence (CellTiter-Glo), 18 h; max response: stronger effect = lower value
Procedure, shortened: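 Quantitative high-throughput screen: compounds were pinned onto parental HEK293 cells (2,000 per well) after a minimum 5 h settling at 37 C, incubated 18 h at 37 C, and intracellular ATP measured by luciferase luminescence.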

[20] = qHTS assay for cell viability of the p53RE-bla HCT-116 cell line (AID 743292; active means well fitted curve in the direction sought with a large enough effect; an effect the other way counts as inactive or inconclusive; further: on the % scale 0 is the no-effect control and ±100 the full control effect; nearly all actives have a fitted effect of over 55% in size)
Procedure, shortened: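 HCT-116 p53RE-bla cells seeded 4,000/well; 5 h at 37 C; compound (DMSO) added; 16 h at 37 C; CellTiter-Glo added, 30 min RT; luminescence read.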

Chain of Retinoic acid receptor RXR-alpha (Homo sapiens) (P19793 whole entry, looked up): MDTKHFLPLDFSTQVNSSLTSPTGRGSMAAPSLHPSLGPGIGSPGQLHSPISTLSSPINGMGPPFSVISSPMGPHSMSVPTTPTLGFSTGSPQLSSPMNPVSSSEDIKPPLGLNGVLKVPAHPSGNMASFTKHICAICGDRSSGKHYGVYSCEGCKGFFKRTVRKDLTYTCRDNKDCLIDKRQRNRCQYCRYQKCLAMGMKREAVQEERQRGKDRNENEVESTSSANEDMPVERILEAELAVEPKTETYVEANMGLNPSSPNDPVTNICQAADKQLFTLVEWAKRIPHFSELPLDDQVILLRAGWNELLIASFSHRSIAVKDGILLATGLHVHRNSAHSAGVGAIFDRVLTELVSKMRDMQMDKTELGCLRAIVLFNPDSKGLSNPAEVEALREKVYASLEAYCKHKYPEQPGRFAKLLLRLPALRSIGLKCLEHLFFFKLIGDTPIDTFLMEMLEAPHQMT
Chain of Peroxisome proliferator-activated receptor delta (Homo sapiens) (Q03181 whole entry, looked up): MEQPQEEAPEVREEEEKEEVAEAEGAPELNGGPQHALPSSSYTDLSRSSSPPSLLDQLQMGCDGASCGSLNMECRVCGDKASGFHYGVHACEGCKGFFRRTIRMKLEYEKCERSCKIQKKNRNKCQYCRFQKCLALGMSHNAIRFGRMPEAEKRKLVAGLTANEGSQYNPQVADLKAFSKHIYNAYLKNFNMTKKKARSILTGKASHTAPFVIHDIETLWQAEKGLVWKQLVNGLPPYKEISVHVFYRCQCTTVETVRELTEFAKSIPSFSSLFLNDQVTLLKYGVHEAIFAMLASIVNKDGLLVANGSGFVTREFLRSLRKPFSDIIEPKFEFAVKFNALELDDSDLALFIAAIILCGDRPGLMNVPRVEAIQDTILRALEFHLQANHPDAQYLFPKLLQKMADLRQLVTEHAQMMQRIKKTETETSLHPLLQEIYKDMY
Chain of Peroxisome proliferator-activated receptor alpha (Homo sapiens) (Q07869 whole entry, looked up): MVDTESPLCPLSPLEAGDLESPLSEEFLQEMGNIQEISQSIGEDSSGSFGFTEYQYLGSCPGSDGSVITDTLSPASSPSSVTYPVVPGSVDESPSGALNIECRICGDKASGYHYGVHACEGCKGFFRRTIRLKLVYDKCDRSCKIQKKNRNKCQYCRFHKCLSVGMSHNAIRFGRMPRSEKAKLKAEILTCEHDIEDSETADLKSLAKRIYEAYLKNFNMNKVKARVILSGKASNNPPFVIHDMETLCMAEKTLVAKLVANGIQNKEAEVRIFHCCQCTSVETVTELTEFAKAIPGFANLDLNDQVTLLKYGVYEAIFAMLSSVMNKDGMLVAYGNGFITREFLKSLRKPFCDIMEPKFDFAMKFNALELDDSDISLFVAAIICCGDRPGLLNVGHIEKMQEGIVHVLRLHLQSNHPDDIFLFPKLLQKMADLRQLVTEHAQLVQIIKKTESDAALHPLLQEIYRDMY
Chain of Glucocorticoid receptor (Homo sapiens) (P04150 whole entry, looked up): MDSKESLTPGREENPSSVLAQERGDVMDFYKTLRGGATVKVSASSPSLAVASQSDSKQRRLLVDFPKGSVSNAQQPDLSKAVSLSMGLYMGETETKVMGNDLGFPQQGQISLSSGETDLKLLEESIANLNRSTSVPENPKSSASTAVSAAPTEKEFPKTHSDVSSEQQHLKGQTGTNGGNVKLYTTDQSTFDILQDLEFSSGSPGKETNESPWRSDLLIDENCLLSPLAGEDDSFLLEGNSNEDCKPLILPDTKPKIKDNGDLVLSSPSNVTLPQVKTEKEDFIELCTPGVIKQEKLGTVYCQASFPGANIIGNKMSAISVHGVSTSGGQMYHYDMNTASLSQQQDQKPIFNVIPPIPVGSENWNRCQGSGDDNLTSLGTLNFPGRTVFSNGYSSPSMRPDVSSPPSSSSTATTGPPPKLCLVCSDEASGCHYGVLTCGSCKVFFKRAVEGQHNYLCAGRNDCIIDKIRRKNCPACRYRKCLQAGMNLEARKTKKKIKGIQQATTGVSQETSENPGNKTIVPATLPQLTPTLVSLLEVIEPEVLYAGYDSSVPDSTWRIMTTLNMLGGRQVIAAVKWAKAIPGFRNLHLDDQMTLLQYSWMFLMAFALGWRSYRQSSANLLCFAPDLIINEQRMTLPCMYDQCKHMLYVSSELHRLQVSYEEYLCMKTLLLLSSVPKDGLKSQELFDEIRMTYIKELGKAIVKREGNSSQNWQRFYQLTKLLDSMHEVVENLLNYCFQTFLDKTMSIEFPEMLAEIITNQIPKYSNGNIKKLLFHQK
Chain of Bile acid receptor (Homo sapiens) (Q96RI1 whole entry, looked up): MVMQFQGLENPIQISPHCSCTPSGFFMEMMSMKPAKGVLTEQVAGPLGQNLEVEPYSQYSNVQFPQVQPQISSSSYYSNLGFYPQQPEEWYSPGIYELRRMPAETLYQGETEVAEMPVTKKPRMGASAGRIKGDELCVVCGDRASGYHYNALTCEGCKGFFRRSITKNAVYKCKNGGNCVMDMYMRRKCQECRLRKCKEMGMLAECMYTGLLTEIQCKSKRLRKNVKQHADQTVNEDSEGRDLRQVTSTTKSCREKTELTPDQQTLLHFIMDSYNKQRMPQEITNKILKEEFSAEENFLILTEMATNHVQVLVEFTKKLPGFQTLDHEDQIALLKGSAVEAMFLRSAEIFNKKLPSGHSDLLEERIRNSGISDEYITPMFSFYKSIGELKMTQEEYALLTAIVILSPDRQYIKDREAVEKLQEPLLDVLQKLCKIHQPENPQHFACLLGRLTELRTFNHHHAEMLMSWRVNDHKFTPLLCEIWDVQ
Chain of Vitamin D3 receptor (Homo sapiens) (P11473 whole entry, looked up): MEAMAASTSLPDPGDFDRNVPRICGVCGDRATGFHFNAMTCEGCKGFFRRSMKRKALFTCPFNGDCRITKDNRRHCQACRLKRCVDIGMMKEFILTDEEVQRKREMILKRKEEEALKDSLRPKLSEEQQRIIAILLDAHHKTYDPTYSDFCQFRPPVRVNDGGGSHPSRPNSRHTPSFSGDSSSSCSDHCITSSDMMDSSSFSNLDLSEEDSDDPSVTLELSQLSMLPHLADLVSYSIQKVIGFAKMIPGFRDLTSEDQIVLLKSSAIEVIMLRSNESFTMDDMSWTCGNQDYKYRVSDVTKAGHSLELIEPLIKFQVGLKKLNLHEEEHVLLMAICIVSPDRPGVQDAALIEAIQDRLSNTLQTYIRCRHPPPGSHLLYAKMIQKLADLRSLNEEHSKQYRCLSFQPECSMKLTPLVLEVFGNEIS
Chain of Thyroid hormone receptor beta (Homo sapiens) (P10828 whole entry, looked up): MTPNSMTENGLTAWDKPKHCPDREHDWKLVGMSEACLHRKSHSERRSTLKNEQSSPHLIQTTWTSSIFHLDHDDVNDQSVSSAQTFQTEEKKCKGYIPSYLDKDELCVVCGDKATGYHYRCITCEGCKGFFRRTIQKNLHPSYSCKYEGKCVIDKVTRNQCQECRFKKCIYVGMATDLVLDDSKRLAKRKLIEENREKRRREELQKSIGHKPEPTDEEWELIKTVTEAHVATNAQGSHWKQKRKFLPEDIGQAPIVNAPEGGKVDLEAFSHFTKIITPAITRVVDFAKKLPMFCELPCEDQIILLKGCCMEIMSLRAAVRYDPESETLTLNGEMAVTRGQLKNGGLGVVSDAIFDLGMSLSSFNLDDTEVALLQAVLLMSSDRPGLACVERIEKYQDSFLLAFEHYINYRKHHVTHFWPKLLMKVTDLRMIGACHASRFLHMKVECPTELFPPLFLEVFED

CC(C)COP(=O)(OCC(C)C)OCC(C)C
-15.8%: max response [7]
21.8%: max response [4]
-13.9%: max response [10]
inactive: Potency [1] | activation [2] 4.76% | outcome [3] | Potency [5] | outcome [6] | Potency [8] | Potency [9] | max response [11] 3.45% | activity change % (negative = inhibition) [12] -6.4% | activation [13] -3.3% | activation [14] -1.96% | max response [15] -1.01% | Potency [16] | max response [17] -13.2%

CC1COC(Cn2cncn2)(c2ccc(Oc3ccc(Cl)cc3)cc2Cl)O1 (configuration not stated)
inactive: activation [2] 3.21% | activation [18] -11.8% | Potency [9] | activation [14] 14.3% | max response [15] 6.01% | Potency [16] | max response [19] -29.8% | Potency [20]
active: Potency [1] 44.7 µM | Potency [11] 39.8 µM
9.03%: max response [10]

CC(C)C1(C)N=C(c2ncccc2C(=O)O)NC1=O (configuration not stated)
-12.1%: max response [7]
7.61%: max response [4]
-22%: max response [10]
inactive: Potency [1] | activation [2] -1.77% | activation [18] 0.632% | outcome [3] | Potency [5] | outcome [6] | Potency [8] | Potency [9] | max response [11] -0.742% | activity change % (negative = inhibition) [12] 2.89% | activation [14] -1.56% | max response [15] -1.4% | max response [17] -6.07% | max response [19] 8% | Potency [20]

CCN(CC)C(=O)SCc1ccc(Cl)cc1
0.303%: max response [7]
inactive: Potency [1] | activation [2] 5.41% | activation [18] -4.08% | outcome [6] | Potency [8] | Potency [9] | max response [11] -31.3% | activity change % (negative = inhibition) [12] 12% | activation [13] -0.511% | activation [14] 2.07% | max response [15] -1.35% | max response [17] -5.19% | max response [19] -14.7%
-13.2%: max response [10]

CCS(=O)(=O)c1cccnc1S(=O)(=O)NC(=O)Nc1nc(OC)cc(OC)n1
active: Potency [14] 31.6 µM
-45%: max response [4]
inactive: Potency [1] | activation [2] 0.0623% | activation [18] -0.845% | outcome [3] | Potency [5] | outcome [6] | Potency [9] | max response [11] 8.72% | activation [13] -1.37% | max response [15] -2.57% | max response [17] 15.3% | max response [19] -6.2% | Potency [20]
-3.64%: max response [10]

COc1cccc(C(=O)NN(C(=O)c2cc(C)cc(C)c2)C(C)(C)C)c1C
-2.17%: max response [7]
-0.516%: max response [4]
-5.99%: max response [10]
inactive: Potency [1] | activation [2] 4% | outcome [3] | Potency [5] | Potency [8] | Potency [9] | activity change % (negative = inhibition) [12] -4.61% | activation [14] 1.74% | max response [15] 0.438% | Potency [16] | max response [17] 2.48% | max response [19] -4.45%

O=[N+]([O-])c1cc(C(F)(F)F)c(Cl)c([N+](=O)[O-])c1Nc1ncc(C(F)(F)F)cc1Cl
active: Potency [1] 25.1 µM | Potency [17] 35.5 µM | Potency [19] 35.5 µM
inactive: activation [2] 2.48% | outcome [3] | max response [15] -9.03% | Potency [16]

Cc1ccc(C(C)(C)C)c(O)c1
inactive: activation [2] -1.53%

CC(C)c1ccccc1
inactive: activation [2] -3.82%

COc1ccc(OC)c(OC)c1
inactive: activation [2] 0.0379%
